# Reference: PMC7862700, “An all-to-all approach to the identification of sequence-specific readers for epigenetic DNA modifications on cytosine”
# Tests used:
# Assay in all cases: DAPPL (digital affinity profiling via proximity ligation, sequencing); 10 mM Tris-HCl pH 7.5, 50 mM NaCl, 1 mM DTT, 4% glycerol, room temperature, 30 min; GST-TFs on glutathione beads, 16-mer random dsDNA library, 0.1% formaldehyde crosslink after washing; high values mean tight binding
# Details in all cases: protein: recombinant; tags: N-terminal GST; dsDNA, one strand shown
# ETV1 = ETV1 (Homo sapiens, UniProt P50549 1-477)
# Chain of ETV1 (P50549 whole entry, the tested form may be a part): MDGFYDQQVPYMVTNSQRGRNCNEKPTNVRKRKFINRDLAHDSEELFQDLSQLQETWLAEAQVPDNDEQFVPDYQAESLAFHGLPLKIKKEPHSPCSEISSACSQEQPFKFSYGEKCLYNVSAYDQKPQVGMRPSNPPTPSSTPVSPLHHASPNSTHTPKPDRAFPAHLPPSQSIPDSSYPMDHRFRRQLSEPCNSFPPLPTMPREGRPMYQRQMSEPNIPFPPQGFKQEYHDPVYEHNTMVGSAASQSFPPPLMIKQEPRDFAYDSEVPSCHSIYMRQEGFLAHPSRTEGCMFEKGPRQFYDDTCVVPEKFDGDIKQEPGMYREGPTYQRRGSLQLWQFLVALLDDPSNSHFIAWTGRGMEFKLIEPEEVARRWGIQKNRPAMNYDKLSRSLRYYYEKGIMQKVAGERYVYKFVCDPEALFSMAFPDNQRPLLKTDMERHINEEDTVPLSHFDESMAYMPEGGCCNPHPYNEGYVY
# In short: (§1)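 Binding signal is each hexamer's read frequency for a factor divided by its frequency in the tag-only sample. The factors were GST-fused human transcription factors from yeast, captured on glutathione beads, DNA-barcoded and pooled with that sample. Pools were incubated with 200 nmole of a random double-stranded 16-mer DNA library in Tris/NaCl/DTT/glycerol buffer at room temperature for 30 min, then washed, crosslinked with 0.1% formaldehyde, proximity-ligated with BsaI/T4 ligase (1 h, 37 °C), PCR-amplified and sequenced on an Illumina NextSeq500.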
# ERF = biological target: T1, ERF (Homo sapiens, UniProt P50548 1-548)
# T1 sequence: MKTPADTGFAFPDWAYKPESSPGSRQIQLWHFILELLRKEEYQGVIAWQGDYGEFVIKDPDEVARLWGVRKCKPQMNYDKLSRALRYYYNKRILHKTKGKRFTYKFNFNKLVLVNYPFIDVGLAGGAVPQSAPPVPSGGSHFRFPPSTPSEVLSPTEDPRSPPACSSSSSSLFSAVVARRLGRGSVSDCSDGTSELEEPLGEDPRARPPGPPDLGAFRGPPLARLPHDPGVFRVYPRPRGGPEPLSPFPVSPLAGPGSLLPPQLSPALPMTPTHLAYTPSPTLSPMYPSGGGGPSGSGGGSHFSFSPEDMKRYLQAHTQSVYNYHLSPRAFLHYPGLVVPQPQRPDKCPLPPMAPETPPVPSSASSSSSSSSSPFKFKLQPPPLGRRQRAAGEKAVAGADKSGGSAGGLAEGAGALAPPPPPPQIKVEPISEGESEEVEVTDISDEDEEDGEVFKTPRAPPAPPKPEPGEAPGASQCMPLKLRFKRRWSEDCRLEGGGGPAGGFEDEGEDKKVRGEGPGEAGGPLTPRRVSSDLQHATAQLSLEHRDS
# In short: as §1
# ETV3L = biological target: T2, ETV3L (Homo sapiens, UniProt Q6ZN32 1-361)
# T2 sequence: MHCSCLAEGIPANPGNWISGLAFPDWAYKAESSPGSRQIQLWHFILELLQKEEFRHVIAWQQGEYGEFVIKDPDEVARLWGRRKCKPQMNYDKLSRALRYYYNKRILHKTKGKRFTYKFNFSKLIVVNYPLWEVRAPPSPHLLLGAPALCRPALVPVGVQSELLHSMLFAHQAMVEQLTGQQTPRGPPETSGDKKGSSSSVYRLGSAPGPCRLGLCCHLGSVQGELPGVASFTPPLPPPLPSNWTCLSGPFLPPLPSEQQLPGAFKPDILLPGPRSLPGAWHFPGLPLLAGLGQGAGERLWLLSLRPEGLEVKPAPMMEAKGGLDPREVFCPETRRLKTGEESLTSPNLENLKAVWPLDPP
# In short: as §1
# ETS2 = biological target: T3, ETS2 (Homo sapiens, UniProt P15036 1-469)
# T3 sequence: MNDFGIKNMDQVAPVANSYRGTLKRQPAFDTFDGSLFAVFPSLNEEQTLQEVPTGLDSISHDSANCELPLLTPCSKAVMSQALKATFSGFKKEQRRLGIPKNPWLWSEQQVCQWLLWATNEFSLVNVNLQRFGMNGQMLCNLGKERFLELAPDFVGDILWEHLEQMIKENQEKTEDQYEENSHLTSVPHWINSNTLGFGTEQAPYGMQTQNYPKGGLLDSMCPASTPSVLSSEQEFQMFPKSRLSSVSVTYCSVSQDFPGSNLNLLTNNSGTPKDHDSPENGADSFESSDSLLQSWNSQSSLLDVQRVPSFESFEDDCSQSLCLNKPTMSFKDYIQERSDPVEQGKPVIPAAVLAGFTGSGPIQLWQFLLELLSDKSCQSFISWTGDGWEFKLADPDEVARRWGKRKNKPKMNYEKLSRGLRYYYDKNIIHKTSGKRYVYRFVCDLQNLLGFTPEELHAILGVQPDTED
# In short: as §1
# SPDEF = biological target: T4, SPDEF (Homo sapiens, UniProt O95238 1-335)
# T4 sequence: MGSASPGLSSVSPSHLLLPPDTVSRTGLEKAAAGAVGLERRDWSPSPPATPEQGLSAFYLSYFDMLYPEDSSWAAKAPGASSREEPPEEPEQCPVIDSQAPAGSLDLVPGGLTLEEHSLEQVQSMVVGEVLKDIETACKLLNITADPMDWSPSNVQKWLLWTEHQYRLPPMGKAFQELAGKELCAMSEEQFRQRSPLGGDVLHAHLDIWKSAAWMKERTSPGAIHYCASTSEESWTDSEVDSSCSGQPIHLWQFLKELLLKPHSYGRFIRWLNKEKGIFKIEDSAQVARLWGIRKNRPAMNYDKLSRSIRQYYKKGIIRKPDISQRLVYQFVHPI
# In short: as §1
# ETV7 = biological target: T5, ETV7 (Homo sapiens, UniProt Q9Y603 1-341)
# T5 sequence: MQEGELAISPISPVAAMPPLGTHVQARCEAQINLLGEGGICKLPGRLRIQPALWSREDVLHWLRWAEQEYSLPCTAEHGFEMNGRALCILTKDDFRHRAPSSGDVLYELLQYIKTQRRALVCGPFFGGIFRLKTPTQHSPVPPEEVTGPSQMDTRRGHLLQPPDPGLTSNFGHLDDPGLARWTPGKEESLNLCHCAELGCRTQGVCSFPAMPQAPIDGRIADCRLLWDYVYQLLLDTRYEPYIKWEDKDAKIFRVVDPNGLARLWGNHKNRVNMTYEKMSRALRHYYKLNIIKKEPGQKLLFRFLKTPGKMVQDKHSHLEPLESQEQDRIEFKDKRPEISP
# In short: as §1
# ELF5 = biological target: T6, ELF5 (Homo sapiens, UniProt Q9UKW6-2 1-255)
# T6 sequence: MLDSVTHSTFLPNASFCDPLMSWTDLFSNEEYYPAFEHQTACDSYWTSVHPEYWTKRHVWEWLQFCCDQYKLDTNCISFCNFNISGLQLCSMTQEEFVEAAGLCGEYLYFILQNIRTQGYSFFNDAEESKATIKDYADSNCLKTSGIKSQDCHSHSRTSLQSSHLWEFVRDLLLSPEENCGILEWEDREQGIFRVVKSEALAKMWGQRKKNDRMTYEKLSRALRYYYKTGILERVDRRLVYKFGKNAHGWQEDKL
# In short: as §1
# ETV3 = biological target: T7, ETV3 (Homo sapiens, UniProt P41162-2 1-143)
# T7 sequence: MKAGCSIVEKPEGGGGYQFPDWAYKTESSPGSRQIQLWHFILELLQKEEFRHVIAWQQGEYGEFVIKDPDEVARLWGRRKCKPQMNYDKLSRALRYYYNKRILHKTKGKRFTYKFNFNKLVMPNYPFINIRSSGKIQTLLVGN
# In short: as §1
# ETV6 = ETV6 (Homo sapiens, UniProt P41212 1-452)
# Chain of ETV6 (P41212 whole entry): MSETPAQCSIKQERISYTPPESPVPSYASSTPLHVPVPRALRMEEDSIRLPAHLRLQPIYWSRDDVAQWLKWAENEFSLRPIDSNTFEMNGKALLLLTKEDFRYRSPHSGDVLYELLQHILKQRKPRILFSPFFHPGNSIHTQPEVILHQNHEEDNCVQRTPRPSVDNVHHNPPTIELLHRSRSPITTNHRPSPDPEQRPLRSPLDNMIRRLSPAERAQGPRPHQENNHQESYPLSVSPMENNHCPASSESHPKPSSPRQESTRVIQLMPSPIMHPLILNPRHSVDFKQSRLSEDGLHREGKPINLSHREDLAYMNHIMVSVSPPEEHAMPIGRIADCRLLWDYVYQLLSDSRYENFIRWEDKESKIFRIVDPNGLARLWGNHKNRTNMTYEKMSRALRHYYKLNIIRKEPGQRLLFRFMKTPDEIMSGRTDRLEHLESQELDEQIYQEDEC
# In short: as §1
sequence,measurement,setting,value
TACTTA,binding signal,ETV1,"1.24 fold enrichment (6-mer frequency, TF over GST control)"
same,binding signal,ERF,"1.29 fold enrichment (6-mer frequency, TF over GST control)"
same,binding signal,ETV3L,"1.2 fold enrichment (6-mer frequency, TF over GST control)"
same,binding signal,ETS2,"1.25 fold enrichment (6-mer frequency, TF over GST control)"
same,binding signal,SPDEF,"1.14 fold enrichment (6-mer frequency, TF over GST control)"
same,binding signal,ETV7,"1.21 fold enrichment (6-mer frequency, TF over GST control)"
same,binding signal,ELF5,"1.14 fold enrichment (6-mer frequency, TF over GST control)"
same,binding signal,ETV3,"1.17 fold enrichment (6-mer frequency, TF over GST control)"
same,binding signal,ETV6,"1.28 fold enrichment (6-mer frequency, TF over GST control)"
